Out of some 310,000 compounds screened, about 14,000 (4.5%) showed an effect of 50% or more. Effects have a minus sign here. For the sample, strong results were picked, then their nearest neighbours and some compounds at random.
Molecular target: human ether-à-go-go-related gene (hERG) potassium channel (human, UniProt Q12809)
Assay: primary screen, population patch clamp on CHO cells stably expressing hERG; higher = less effect of the substance
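Further: peak tail current of the secondary pulse compared with the same well before compound.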

human ether-à-go-go-related gene (hERG) potassium channel, sequence (Q12809 whole entry, looked up): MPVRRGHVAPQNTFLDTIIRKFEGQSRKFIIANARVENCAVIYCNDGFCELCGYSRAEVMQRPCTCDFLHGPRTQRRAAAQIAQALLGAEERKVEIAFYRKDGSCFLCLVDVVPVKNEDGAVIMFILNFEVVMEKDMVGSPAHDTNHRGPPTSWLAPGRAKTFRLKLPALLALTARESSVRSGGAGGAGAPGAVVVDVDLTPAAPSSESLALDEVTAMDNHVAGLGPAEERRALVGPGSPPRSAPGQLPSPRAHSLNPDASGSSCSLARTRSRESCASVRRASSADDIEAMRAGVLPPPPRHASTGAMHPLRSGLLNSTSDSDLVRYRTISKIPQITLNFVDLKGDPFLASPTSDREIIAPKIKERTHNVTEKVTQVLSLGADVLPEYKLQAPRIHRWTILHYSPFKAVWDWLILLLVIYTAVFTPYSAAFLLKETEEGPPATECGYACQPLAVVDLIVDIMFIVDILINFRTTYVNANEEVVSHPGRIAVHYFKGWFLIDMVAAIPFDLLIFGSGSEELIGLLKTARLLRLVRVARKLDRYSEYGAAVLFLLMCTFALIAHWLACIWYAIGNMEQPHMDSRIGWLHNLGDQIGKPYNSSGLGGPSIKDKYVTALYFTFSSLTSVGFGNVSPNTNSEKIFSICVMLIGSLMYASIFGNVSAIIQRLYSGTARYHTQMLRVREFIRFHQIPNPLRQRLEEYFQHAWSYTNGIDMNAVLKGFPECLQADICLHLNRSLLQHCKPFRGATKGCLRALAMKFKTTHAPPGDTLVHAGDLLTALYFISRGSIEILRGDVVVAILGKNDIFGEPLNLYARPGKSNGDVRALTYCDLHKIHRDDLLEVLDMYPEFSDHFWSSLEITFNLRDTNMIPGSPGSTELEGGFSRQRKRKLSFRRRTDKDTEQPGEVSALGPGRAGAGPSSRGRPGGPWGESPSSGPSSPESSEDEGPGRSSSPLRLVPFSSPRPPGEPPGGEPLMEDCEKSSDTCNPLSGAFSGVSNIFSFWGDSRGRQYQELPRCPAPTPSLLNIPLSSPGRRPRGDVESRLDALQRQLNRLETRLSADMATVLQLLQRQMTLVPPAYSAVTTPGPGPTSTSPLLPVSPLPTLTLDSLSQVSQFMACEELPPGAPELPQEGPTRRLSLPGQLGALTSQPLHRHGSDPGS

| Compound | hERG current change (%, negative = inhibition) at 10uM [%] |
| --- | --- |
| O=C(CNC(=O)/C(=C\c1ccccc1)NC(=O)c1ccc(Br)cc1)OCc1ccccc1 | -69.1 |
| CCOC(=O)COc1cc(O)c2c(=O)cc(-c3ccccc3)oc2c1 | 12 |
| CC1=CN2CC(O)CN=C2C=C1.Cl (centres unmarked) | -1.57 |
| O=C(c1ccc(Cl)cc1)N1CCN(c2ncccn2)CC1 | 6.85 |
| O=C(CC1C(=O)NCCN1CC1CCCCC1)NCc1ccccc1Cl (centres unmarked) | -5.9 |
| CC(C)c1ccc(N(C(=O)c2ccco2)C(C(=O)NC2CCCC2)c2cccnc2)cc1 (centres unmarked) | -25.3 |
| CN1CCN(Cc2nc3c(c(=O)n(C)c(=O)n3C)n2CCCc2ccccc2)CC1 | -13.4 |
| COc1ccccc1NC(=O)CSc1nnc(Cn2c(=O)sc3ccccc32)n1C | -44 |
| COc1ccc(N2CCN(c3nc(NCCO)nc(N4CCOCC4)n3)CC2)cc1 | -1.07 |
| CN(Cc1ccccc1)CC(O)COc1ccc(CNCCc2ccncc2)cc1 (centres unmarked) | -17.5 |
| CC(=O)Nc1ccccc1C(=O)C(=O)Nc1ccc(C)c(F)c1 | 24.3 |
| COc1ccccc1N1CCN(C2CCCN(Cc3cc(F)cc(F)c3)C2)CC1 (centres unmarked) | -6.62 |
| CCOc1ccccc1N(CC(=O)NC1CCCCC1)S(=O)(=O)c1ccc(C)cc1 | -7.2 |
| Cc1ccccc1N1C(=O)C(Oc2ccc(Cl)cc2)C1CNCCCOC(C)C (centres unmarked) | -53.4 |
| CC(NC(=O)CN1CCN(CC(=O)Nc2ccccc2Cl)CC1)c1ccc(Br)cc1 (centres unmarked) | -75.1 |
| O=S(=O)(c1ccc(F)cc1)N1CCN(CCc2ccccc2)CC1 | -8.48 |
| Cc1ccc(C(C)C)c(OCCN(C)C)c1.O=C(O)C(=O)O | -5.47 |
| Clc1ccc(OCC#CCN2CCCCCC2)cc1.O=C(O)C(=O)O | -34.7 |
| O=C(Cn1c(SCC(=O)NC2CCCC2)nnc1-c1ccncc1)Nc1ccc2c(c1)OCO2 | -11.7 |
| COc1ccc2c(C(=O)CN(C)C3CCCCC3)c[nH]c2c1 | 9.09 |
| CCc1nc(NCC2CCCN2CC)c2nnn(Cc3ccccc3F)c2n1 (centres unmarked) | -54.2 |

| Compound | hERG current change (%, negative = inhibition) at 10uM [%] |
| --- | --- |
| O=C(CSc1nc2cc(Cl)ccc2c(=O)n1Cc1ccco1)Nc1ccc(S(=O)(=O)N2CCOCC2)cc1 | -13.6 |
| O=C(CSc1nc2ccccc2c(=O)n1CC1CCCO1)Nc1ccccc1Cl (centres unmarked) | -22.1 |
| COc1cccc(CN2C(=O)CCC2(C)C(=O)NC2CCCCCC2)c1 (centres unmarked) | -11.7 |
| C/C(CC(=O)NC1CCCCC1)=N\NC(=O)COc1ccc(C)cc1Br | -22.8 |
| O=C(CSc1nc(C2CCCCC2)nc2ccccc12)N1CCCC1 | -12.6 |
| O=C(Cc1ccccc1[N+](=O)[O-])NCc1ccc(Cl)cc1 | 5.25 |
| O=c1[nH]c(N/N=C/c2ccccc2)nc2ccccc12 | -14.9 |
| Cc1ccc(-c2cc(C(=O)NCc3ccccn3)no2)cc1 | 0.477 |
| COc1ccccc1OCc1ccc(C(=O)N2CCCCC2)o1 | 2.22 |
| CSc1nc(C)c2c(n1)N(c1ccc(F)cc1)CC2 | 19.8 |
| O=C(COc1ccc(S(=O)(=O)NC2CCCCC2)cc1)NC1CCCCC1 | -54.1 |
| CC1=NN(C(C#N)c2ccc(F)cc2)C(c2ccccc2)C1 (centres unmarked) | 4.44 |
| Cc1cccc(CN2CCN(C3CCCC3)C(CCO)C2)n1 (centres unmarked) | 3.1 |
| COc1ccc(NS(=O)(=O)c2cccc(C(=O)NNC(=O)CNC(=O)c3ccc(C)cc3)c2)cc1 | -2.64 |
| CCN1CCc2nc3ccccc3c(C(=O)Nc3ccc(F)cc3)c2C1 | -74.5 |
| CCCNC(=O)C1(CC2CC(c3ccccc3)=NO2)CCN(C(=O)CCCCCBr)CC1 (centres unmarked) | -50 |
| CC[N+](C)(C)CCN(Cc1ccc(Cl)cc1)c1ccccn1.[Br-] | -68.6 |
| CC(=O)C1CCN(Cc2ccccc2)CC1 | 20.5 |
| COc1ccc(C(c2nnnn2Cc2ccccc2)N2CCN(C(=O)c3ccco3)CC2)cc1 (centres unmarked) | -60.6 |
| COc1ccc(N2CCN(C(=O)c3oc4ccccc4c3C)CC2)cc1 | -31.9 |
| Cc1nc(C)n(CC(O)COc2ccc(C(=O)c3ccccc3)cc2)n1 (centres unmarked) | -6.4 |

| Compound | hERG current change (%, negative = inhibition) at 10uM [%] |
| --- | --- |
| O=C(CCc1cn2ccccc2n1)NC1CCCc2c1cnn2-c1ccccc1F (centres unmarked) | 0.178 |
| CCn1c(CNC(=O)c2ccc(Cl)cc2)nnc1SCC(=O)NC1=NCCS1 | 18 |
| Cn1c(=O)c2c(nc(NCCCO)n2C/C=C/c2ccccc2)n(C)c1=O | -21 |
| Cc1ccc(S(=O)(=O)N2CCC(C(=O)Nc3ccc(S(=O)(=O)N4CCCC4)cc3)CC2)cc1 | -10.6 |
| O=C(Nc1ccc(C(F)(F)F)cc1)C1(c2ccccc2)CC1 | -15.2 |
| O=C(Cn1ncc2c([nH]c3ccccc32)c1=O)NCC1CCN(Cc2ccc(F)cc2)CC1 | -66 |
| COc1ccc(Cl)cc1C(=O)OCC(=O)NCCNC(=O)COC(=O)c1cc(Cl)ccc1OC | -71.6 |
| O=C(CSc1nnc(-c2ccccc2)o1)c1nnc(-c2ccccc2)o1 | 20.1 |
| CC1(C)CC(=O)C2=C(C1)Oc1ncn(CCCO)c(=N)c1C2c1ccccc1 (centres unmarked) | -29 |
| COc1ccccc1Oc1cc(F)nc(N)n1 | 5.82 |
| CCC(=O)NCc1ccc2[nH]c(C)cc2c1 | 37 |
| CCOC(=O)CN1C(=N)N(c2nc(NC(C)C)nc(NC(C)C)n2)CC1=O | -73.8 |
| Cc1ccc(-n2c(=O)c(C#N)cc3c(=O)n4cccc(C)c4nc32)cc1 | 1.03 |
| CCOc1ccc2c(c1)C(N(CCN1CCOCC1)C(=O)Nc1ccccc1)CC(C)(C)O2 (centres unmarked) | -19.1 |
| CCOC(=O)c1cccc(NC(=O)c2cc3ccccc3o2)c1 | 1.39 |
| CCc1cc(=O)oc2cc(C)cc(OCC(=O)NCc3cccnc3)c12 | -31.5 |
| CCc1cc2c(cc3c(=O)n(CC(=O)N4CCN(C)CC4)ncn32)s1 | -14.3 |
| O=C(Cc1ccc(Cl)cc1Cl)Nc1cccc(S(=O)(=O)Nc2ccccc2F)c1 | -1.71 |
| O=S(=O)(Cc1cc(-c2ccccc2)no1)c1ccccc1 | -2.75 |
| O=C(CN1CCN(C(=O)c2cncn2-c2ccc(F)cc2)CC1)Nc1ccccc1C(F)(F)F | -70 |
| O=C(CSc1nc2ccccc2c(=O)n1Cc1ccco1)c1ccc(F)cc1 | 9.22 |

| Compound | hERG current change (%, negative = inhibition) at 10uM [%] |
| --- | --- |
| Cl.c1ccc2c(N3CCNCC3)cccc2c1 | 10.9 |
| O=C(CNC(=O)c1ccccc1)NCC(=O)OCc1ccc(Cl)cc1 | -29.3 |
| CC(C)(OC(=O)c1ccc(C#N)cc1)c1cc2ccccc2c(=O)o1 | -73.1 |
| COc1ccccc1CNS(=O)(=O)c1cc2c3c(c1)CCN3C(=O)CC2 | -4.02 |
| CCOc1ccc(/C=N/Nc2ccccc2)cc1 | 17.6 |
| Cn1c(=O)c2c(nc(SCCN3CCCCC3)n2Cc2ccc(Cl)cc2)n(C)c1=O | -72.3 |
| CCOC(=O)c1ccc(NC(=O)N(CC)CC)cc1 | 4.46 |
| COC(=O)c1c(C)n(Cc2ccccc2)c2ccc(O)cc12 | 14.8 |
| O=C(Nc1ccccc1Cl)C1CCCN(c2ncnc3c2nc2n3CCCCC2)C1 (centres unmarked) | -59.4 |
| O=c1[nH]c2ccc(Br)cc2c(-c2ccccc2)c1N1CCOCC1 | 7.5 |
| COc1cc(Cl)c(C)cc1NC(=O)CN1CCN(C(=O)C2CC2)CC1 | -59.6 |
| COc1ccccc1NC(=O)Nc1nc(CC(=O)NCc2cccnc2)cs1 | -13.3 |
| NC(=O)C1CCN(C2=C(NS(=O)(=O)c3ccccc3)C(=O)c3ccccc3C2=O)CC1 | -13.9 |
| Cc1ccc(C)c(NC(=O)CN2C(=O)CNC2=O)c1 | 0.955 |
| COc1ccc(-n2nnnc2SCC(=O)Nc2nc3c(s2)CCCC3)cc1 | 9.26 |
| CN(C)CCN(C(=O)C1CCCCC1)c1nc2cc3c(cc2s1)OCO3.Cl | -9.7 |
| COc1ccccc1C1N(c2cc(Cl)ccc2OC)C(=O)C2CCCN21 (centres unmarked) | 1.23 |
| CCOC(=O)c1cccc(NC(=O)c2cccs2)c1 | -13.1 |
| COc1cccc(NC(=S)C(C#N)=C2N(C)c3ccccc3N2C)c1 | 4.88 |
| COc1ccc(Nc2nc3ccccc3n3nnnc23)cc1 | -7.93 |

From paper PMC4336329 (PLoS ONE, 2015)
